Screens (PubChem BioAssay)
PTAP TSG101 blk – blocks PTAP/TSG101 interaction to inhibit HIV-1 budding; Fluorescence polarization, FITC-PTAP peptide / Tsg101 binding; Q99816; 340,000 tested, under 10 active; Potency, µM (top dose mostly 115 µM), usual class: inhibitors; active = well fitted inhibition curve with a large enough effect in the main read-out, with a control signal flat, not every such curve was filed as active; inconclusive = small, poorly fitted or top-dose-only effect, or effect the other way, or a change in a side signal; inactive = no such curve, though single readings can be large or run the other way
Target sequence (Q99816 whole entry, looked up): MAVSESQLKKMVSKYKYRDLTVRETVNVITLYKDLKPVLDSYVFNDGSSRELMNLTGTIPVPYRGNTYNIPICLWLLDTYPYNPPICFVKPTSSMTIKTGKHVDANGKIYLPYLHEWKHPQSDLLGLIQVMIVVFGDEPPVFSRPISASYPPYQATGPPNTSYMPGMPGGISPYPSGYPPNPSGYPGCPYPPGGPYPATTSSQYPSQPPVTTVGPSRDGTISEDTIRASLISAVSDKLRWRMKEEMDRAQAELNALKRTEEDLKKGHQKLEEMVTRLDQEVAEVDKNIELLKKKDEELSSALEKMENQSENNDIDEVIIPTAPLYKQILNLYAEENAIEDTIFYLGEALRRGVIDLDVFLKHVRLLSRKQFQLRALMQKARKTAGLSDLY
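Fluorescence polarization binding of Tsg101 binding domain (10 uM final) to FITC-labeled PTAP peptide (50 nM final) in HEPES pH 7.5 buffer with NaCl, Tween 20, EDTA, TCEP. Compounds added before peptide; binding 20 min at RT.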
Pin1 inhibitor – human Pin1 inhibition. Potency, µM (series often up to 115 µM), hits mostly inhibitors. Q13526. 390,000 tested, 0.009% active. Pin1 FP peptide displacement, HiFluor488, 10 min; active = well fitted inhibition curve with a large enough effect in the polarisation, with a control signal flat, not every such curve was filed as active; inconclusive = small, poorly fitted or top-dose-only effect, or effect the other way, or a change in a side signal; inactive = no such curve, though single readings can be large or run the other way; the % refers to the polarisation
Target sequence (Q13526 whole entry, looked up): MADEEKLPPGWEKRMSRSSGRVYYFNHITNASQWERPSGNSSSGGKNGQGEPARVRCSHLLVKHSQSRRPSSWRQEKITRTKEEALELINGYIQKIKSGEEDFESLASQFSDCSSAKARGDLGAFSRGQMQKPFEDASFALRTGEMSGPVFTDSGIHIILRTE
PKM2 activator – PKM2 (human) enzyme activation; P14618; purified PKM2, Kinase-Glo ATP luminescence, activation; response scale: 0% is enzyme alone, no compound; Potency, µM (doses to about 57.5 µM), actives largely listed as activators; 260,000 tested, 0.34% active; AID 1631; also: nearly all actives have a fitted effect of over 55% in size
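ATP formation by purified human PK-M2, quantified via coupled luciferase luminescence after 1 h at room temperature with 0.1 mM ADP and 0.5 mM PEP final.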
AT treatment – potential ataxia-telangiectasia treatments restoring KAP-1 phosphorylation. F2112 A-T fibroblasts, KAP-1 phosphorylation AlphaLISA; neocarzinostatin DNA damage 30 min before lysis. Potency, µM (doses to about 57.5 µM), usual class: activators. 320,000 tested, 0.19% active; also: nearly all actives have a fitted effect of over 45% in size
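ATM-like activity read as KAP-1 phosphorylation via AlphaLISA donor/acceptor antibody pairs after lysis and 6 hr at 25C. Cells were ATM-null patient fibroblasts (F2112, hTERT), dosed 60 min, then exposed to the DSB inducer NCS for 30 min.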
Large screens that a line does not name were inactive. A selection: hits, their analogues and other compounds. The true share with any hit is near 0.39%. Unless noted, calls follow the shape of the dose curve; as a rule, active = well fitted activation curve with a large enough effect; inconclusive = small, poorly fitted or top-dose-only effect; inactive = no such curve, though single readings can be large or run the other way.

O=C(Nc1ccc(-c2nc3cccnc3s2)cc1)c1ccc(Cl)nc1	none
COc1cc(C(=O)NCc2cc(C)nc3ccccc23)cc(OC)c1OC	none
Cc1ccc(-c2csc3nc(C)n(N)c(=O)c23)o1	none
CCCCCc1c2c(cc(O)c1C(=O)O)OC(=O)c1cc(C(=O)CCCC)c(OC)cc1O2	none (no result: Pin1 inhibitor, PKM2 activator)
CC(=O)N1CC(=O)N=C1SCC(=O)Nc1nc(C)c(-c2ccccc2)s1	PKM2 activator 20µM
CCCN1C(=O)/C(=C/c2ccc(C)o2)SC1=Nc1ccc(OCC)cc1	PKM2 activator 13µM
Cc1cc(SCC(=O)OCC(=O)N2CCN(C(=O)c3ccco3)CC2)c(C)cc1Br	PKM2 activator 25µM
COc1cccc(CN2CCN(c3ccc(F)cc3)C2=O)c1	PKM2 activator 28µM
O=C(COc1ccccc1Cl)Nc1ccc(OCc2cc(=O)n3ccsc3n2)cc1	none (no result: PTAP TSG101 blk, PKM2 activator, AT treatment)
CCOc1cccc(/C=C/c2ccc3cccc(O)c3n2)c1O	Pin1 inhibitor inconclusive (no result: PKM2 activator)
Cc1cc(Br)c(NC(=O)c2ccccc2[N+](=O)[O-])cc1C	none
Cc1occc1-c1nnc(SCC(=O)c2ccc(Cl)cc2)n1C	none
Cc1cc2c(s1)c1cnn(Cc3ccc(F)c(C)c3)c(=O)c1n2C	none (no result: PTAP TSG101 blk, PKM2 activator, AT treatment)
COc1ccc(C2c3c(nc(CCc4ccccc4)[nH]c3=O)Oc3ccc4ccccc4c32)cc1OC (stereo not drawn)	none (no result: PTAP TSG101 blk, PKM2 activator, AT treatment)
O=C(O)c1cccc(Cn2c(Cl)c(/C=N/NC(=O)c3cc4ccccc4cc3O)sc2=O)c1	Pin1 inhibitor inconclusive, PKM2 activator 32µM
O=C(NC12CC3CC(CC(C3)C1)C2)c1cccnc1	none
COc1ccc(Br)cc1[C@H]1[C@H]2C=CC[C@@H](C)[C@@H]2C(=O)N1Cc1ccccc1	AT treatment 40µM
CC(=O)Nc1ccc(NC2=C(Cl)C(=O)c3ccccc3C2=O)cc1	AT treatment 3.2µM
Cc1cc(C)c(C)c(S(=O)(=O)N2CCN(S(=O)(=O)c3ccc4c(c3)OCCO4)CC2)c1C	none (no result: PTAP TSG101 blk, PKM2 activator, AT treatment)
COc1ccc(/C=C/c2ccccc2)cc1C1C2C=CCC(C)C2C(=O)N1Cc1ccccc1 (stereo not drawn)	none (no result: PTAP TSG101 blk, PKM2 activator, AT treatment)
Cn1c(=O)oc2cc(S(=O)(=O)Nc3ccc(O)cc3)ccc21	PKM2 activator 8.9µM
CNC(=S)N/N=C/c1ccc2c(c1)OCCO2	AT treatment 3.5µM
COc1ccc2nc(C)cc(SCC(=O)NNC(=O)COc3ccccc3)c2c1	none
Cc1nc2ccc(S(=O)(=O)Nc3ccccc3C)cc2s1	PKM2 activator 16µM
Cc1c(P(=S)(c2ccccc2)c2ccccc2)c2ccccc2n1CCCc1ccccc1	none (no result: PTAP TSG101 blk, PKM2 activator, AT treatment)
O=c1cc(CSc2nnc(COc3ccccc3Cl)o2)nc2sccn12	PKM2 activator 25µM (no result: AT treatment)
CC1CCc2c(sc(/N=C/c3ccco3)c2C(N)=O)C1 (stereo not drawn)	AT treatment 16µM
CSc1nc(NCCOCCO)c2sc3nc(-c4ccco4)c4c(c3c2n1)CCC4	PKM2 activator 22µM
CCOc1cccc(/C=C/c2ccc3cccc(O)c3n2)c1OC	AT treatment 7.9µM (no result: PKM2 activator)
COC(=O)c1cc2n(n1)CCN(Cc1cccc(OC)c1)C2=O	PKM2 activator 20µM
O=C(CN1C(=O)C(=O)c2ccccc21)NCCc1ccccc1	PKM2 activator 32µM
Oc1cccc(NC(=S)N=Nc2c(O)[nH]c3ccccc23)c1	AT treatment 1.3µM
CC(=O)N1CCN(c2cccc(Nc3nn4c(=O)c5ccccc5nc4s3)c2)CC1	none (no result: PTAP TSG101 blk, PKM2 activator, AT treatment)
O=C(c1ccccc1O)N(Cc1ccco1)Cc1cccs1	none (no result: PTAP TSG101 blk, PKM2 activator, AT treatment)
CC1(C)CC2(CCCN(C(=S)Nc3ccccc3)C2)CCO1 (stereo not drawn)	AT treatment 20µM
Cc1cc2c(s1)c1cnn(Cc3ccc(F)cc3Cl)c(=O)c1n2C	none (no result: PTAP TSG101 blk, PKM2 activator, AT treatment)
CCN(CCO)c1nc(SC)nc2c1sc1nc(-c3ccco3)c3c(c12)CCC3	none
Cc1ccc(-c2csc3nc(C)n(-n4c(C)ccc4C)c(=O)c23)o1	PKM2 activator 14µM
COCCn1c(N)c(C(=O)NS(=O)(=O)c2ccc(C)cc2)c(=O)[nH]c1=O	PKM2 activator 25µM
COc1cc(C(=O)NCc2cccc3ccccc23)cc(Cl)c1OC	PKM2 activator 18µM
Cn1c(=O)n(C)c2cc(NC(=O)c3ccccc3[N+](=O)[O-])c(Br)cc21	PKM2 activator 7.9µM
CCCCCc1c2c(cc(O)c1C(=O)O)OC(=O)c1c(cc(OC)cc1C(=O)CCCC)O2	Pin1 inhibitor 18µM
COc1cccc(C2C(C#N)=C(NC(=O)NCc3ccccc3)Oc3ccc4ccccc4c32)c1 (stereo not drawn)	none (no result: PTAP TSG101 blk, PKM2 activator, AT treatment)
Cc1cc(C)n(-c2ccc(S(=O)(=O)N3CCOCC3)cc2[N+](=O)[O-])n1	AT treatment 40µM
COc1ccc2nc(C)cc(Sc3nc4ccccc4s3)c2c1	AT treatment 22µM
O=C(OCC#CCSc1nnc(-c2cccc3ccccc23)o1)c1cc2ccccc2s1	none (no result: PTAP TSG101 blk, PKM2 activator, AT treatment)
COc1ccccc1C(=O)NC(=O)Nc1cccc(Cl)c1	AT treatment 3.5µM (no result: PKM2 activator)
COc1ccc(CC(=O)Nc2cc(=O)n(C)c(=O)n2C)cc1	PKM2 activator 16µM
O=C1C(=O)N(CCCc2ccccc2)c2ccccc21	PKM2 activator inconclusive
Cc1ccc2nc(/C(C#N)=C\c3ccc(N4CCOCC4)o3)[nH]c2c1	PTAP TSG101 blk inconclusive, Pin1 inhibitor inconclusive
COC(=O)C1=CN(C2CC2)C=C(C(=O)OC)C1c1ccc(C(=O)OC)cc1	AT treatment 32µM
Cc1cc(Oc2ccc(C(C)(C)C)cc2)nc(N2CCOCC2)n1	none (no result: AT treatment)
O=C(NC12CC3CC(CC(C3)C1)C2)c1cccc(OC(F)F)c1	AT treatment 4µM (no result: PKM2 activator)
CCCN1C(=O)/C(=C/c2ccc(C)o2)SC1=Nc1ccc(OC)cc1	none
COc1ccc(C2c3c(ncn(Cc4ccccc4)c3=N)Oc3ccc4ccccc4c32)cc1OC (stereo not drawn)	none (no result: PTAP TSG101 blk, PKM2 activator, AT treatment)
CC(C)C(OC(=O)CNC(=O)c1ccccc1)C(=O)Nc1cc(C(F)(F)F)ccc1Cl (stereo not drawn)	none (no result: PTAP TSG101 blk, PKM2 activator, AT treatment)
COc1ccc(C2Nc3ccccc3C(=O)N2CCO)cc1COc1ccc(NC(C)=O)cc1 (stereo not drawn)	none (no result: PTAP TSG101 blk, PKM2 activator, AT treatment)
COc1ccccc1[C@H]1C(c2cccc(Cl)c2)=NN(c2ccccc2)[C@@H]1CO	AT treatment 10µM (no result: PKM2 activator)
COc1ccc(Nc2cc(C)nc3ccc(OC)cc23)cc1	none
O=S(=O)(NCCNc1nccc(C(F)(F)F)n1)c1ccccc1	PKM2 activator 18µM
NC(=S)N/N=C/c1ccc2c(c1)OCCO2	none
CCNc1cccc(S(=O)(=O)N2CCN(S(=O)(=O)c3ccc4c(c3)OCCO4)CC2)c1	none (no result: PTAP TSG101 blk, PKM2 activator, AT treatment)
Cc1ccc(OC(F)F)c(NC(=O)Nc2cccc(C(F)(F)F)c2)c1	Pin1 inhibitor inconclusive, AT treatment 28µM
O=C(CNC(=O)c1ccc2ccccc2c1)OC(C(=O)Nc1cc(C(F)(F)F)ccc1Cl)c1ccccc1 (stereo not drawn)	none (no result: PTAP TSG101 blk, PKM2 activator, AT treatment)
C=CCC1NCCc2c(Br)cccc21 (stereo not drawn)	none
